Reference: PubChem BioAssay (NCI)
Compounds without any hit were thinned out: in the full panel of roughly 83,000, 20% have a hit.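 In brief: 96-well plates, 48 h treatment, single concentration, percent growth endpoint.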 Values without a mark were called inactive. Activity calls are given as the source filed them.

test system: CAKI-1 renal; test: NCI-60 one-dose screen, 48 h (100 = growth as untreated, 0 = no growth, -100 = all killed); conditions: 10 µM unless noted
Description: Growth inhibition of the CAKI-1 human tumor cell line is measured as a screen for anti-cancer activity. Cells are grown in 96 well plates and exposed to the test compound for 48 hours. Compounds are tested at a single concentration, which is 10^-5 M for most compounds. The reported endpoint is percent growth (GI% or GIPRCNT), where numbers from 0 - 100% represent growth inhibition, and numbers from -100% - 0 represent cell death. For example, a value of 40 represents 60% growth inhibition. A value of 0 means no net growth occurred over the course of the experiment. A value of -40 indicates 40% of cells at the beginning of the experiment died by the end of the experiment. A value of -100 means all cells are dead at the end of the experiment.
NCI-60 Human Tumor Cell Lines Screen was performed using the standard one-dose NCI protocol, which is described in more detail at https://dtp.cancer.gov/discovery_development/nci-60/default.htm.
Compounds with GIPRCNT values below 10 were considered active. Activity score was based on GIPRCNT using the following formula: […]
Score is 0 for GIPRCNT values of 100 or above, 50 for GIPRCNT values of 0, and 100 for GIPRCNT values of -100.

Compound | growth
Nc1c(Br)cc([N+](=O)[O-])cc1[N+](=O)[O-] | 92.8%
Oc1ccc(Br)cc1CN1CCN(Cc2ccc(Cl)cc2)CC1 | 59.5%
CC12CCC(=O)C=C1C(O)CC1C2CCC2(C)C(O)CCC12 (stereo not given) | 102%
c1ccc2nc(OCCN3CC3)ccc2c1 | 90.8%
NC(Cc1ccc(O)cc1)C(=O)N/N=C/c1ccc(N(CCCl)CCCl)cc1 (stereo not given) | 25.9%
N#[N+]c1cnc([O-])[nH]c1=O | 94.3%
CCC[CH2][Sn]([CH2]CCC)([CH2]CCC)[O]C(=O)c1ccc(Cl)cc1Cl | -92.6% (active)
CC1(C)N=C(N)N=C(N)N1c1ccc(OCCCCNC(=O)Nc2cccc(S(=O)(=O)F)c2)c(Cl)c1 | 96.6%
COc1cccc2c1C(=O)c1c(O)c3c(c(O)c1C2=O)CC(O)(/C(C)=N/NC(=O)CCC(=O)N/N=C(\C)C1(O)Cc2c(O)c4c(c(O)c2C(OC2CC(N)C(O)C(C)O2)C1)C(=O)c1c(OC)cccc1C4=O)CC3OC1CC(N)C(O)C(C)O1 (stereo not given) | -44.3% [5 µM] (active)
CC1CC=CCC12C(=O)NC(=S)NC2=O (stereo not given) | 96.6%
O=C(N/N=C/c1ccc([N+](=O)[O-])o1)c1cc([N+](=O)[O-])cc([N+](=O)[O-])c1O | 88.5%
O=C(Nc1ccc(S(=O)(=O)F)cc1)Oc1ccccc1 | 105%
NC(Cc1ccc2c(c1)OCO2)c1ccc2c(c1)OCO2 (stereo not given) | 95.2%
C[As](=O)(O)c1ccc(C(=O)O)cc1 | 120%
CC1(C)N=C(N)N=C(N)N1c1ccc(CCCCc2ccc(S(=O)(=O)F)cc2)cc1 | 40.8%
O=C(CCl)NCNC(=O)CCl | 56.8%
C1CNC2CCCC2C1 (stereo not given) | 103%
O=C(CCc1ccco1)NC1CCN(CC2(c3ccc(Cl)cc3)CCC2)CC1 | 5.62% (active)
Cn1cnnc1[S-].[Au+].c1ccc([PH+](c2ccccc2)c2ccccc2)cc1 | 23.6%
O=C(O)c1nn(Cc2ccc(Cl)cc2)c2ccccc12 | 106%

Compound | growth
NC(=O)C(Cl)Cl | 98.1%
O=C(NCCNC(=O)c1ccc([As](O)O)cc1)c1ccc([As](O)O)cc1 | 98.3%
CC1(C)N=C(N)N=C(N)N1c1ccc(CCC(=O)Nc2cccc(S(=O)(=O)F)c2)cc1 | -5.98% (active)
O=c1[nH]c2cc(Cl)ccc2n1C1CCN(CCCC(c2ccc(F)cc2)c2ccc(F)cc2)CC1 | 30%
CC(N)Cc1ccc(O)cc1 (stereo not given) | 103%
CC1(C)N=C(N)N=C(N)N1c1ccc(CCCCc2ccc(S(=O)(=O)F)cc2)c(Cl)c1 | 17%
CC(=O)O[C@H]1CCC2(C)C(=CCC3C2CCC2(C)/C(=N/OC(=O)c4ccc(N(CCCl)CCCl)cc4)CCC32)C1 (stereo not given in full) | 50.2%
CCCCNCCc1ccccn1 | 97%
CC(C)C1c2ccc(O)cc2Oc2nc(N)c(C#N)c(N)c21 (stereo not given) | 93.5%
O=CN1N=C(c2ccc3c(c2)OCO3)CC1c1sc(N(CCCl)CCCl)nc1Cl (stereo not given) | 82.1%
C=CC(=O)NC(O)C(Cl)(Cl)Cl (stereo not given) | 93.5%
c1ccc([As]=[As]c2ccccc2)cc1 (stereo not given) | -51.4% (active)
Cc1cc(NC(=O)/C=C/c2ccc([N+](=O)[O-])cc2)ccc1S(=O)(=O)F | 114%
ClCCN(CCCl)C(c1ccccc1)c1ccc(Cl)cc1 (stereo not given) | 10.1%
[Br][Pb]([c]1ccccc1)([c]1ccccc1)[c]1ccccc1 | -100% (active)
C/C(=N/OC(=O)N(C)C)c1ccc(Cl)cc1Cl | 96.6%
CCC(CC)(c1ccccc1)C(OC(N)=O)c1ccccc1 (stereo not given) | 60.7%
COc1cc(N(CCCl)CCCl)ccc1C=Nc1ccccc1C(=O)O | 98.7%
O=C1NC(=S)NC(=O)C1=Cc1ccccc1 | 95%
CCC(C)[C@H]1O[C@]2(C=C[C@@H]1C)C[C@@H]1C[C@@H](C/C=C(\C)[C@@H](OC3C[C@H](OC)C(O[C@H]4C[C@H](OC)[C@@H](O)[C@H](C)O4)[C@H](C)O3)[C@@H](C)/C=C/C=C3\CO[C@@H]4[C@H](O)C(C)=C[C@@H](C(=O)O1)[C@]34O)O2 (stereo not given in full) | 19.8%
